In PubChem BioAssay (Tox21):
“And” between values parts separate entries of the source, which are not always exact repeats. Equal entries are not always repeated. Inconclusive results are not listed. Where a call stands in place of a potency, no number is given. More than one record can exist for a structure, and the calls need not agree. The source made the active and inactive calls. Unless noted, calls follow the shape of the dose curve; as a rule, active = well fitted curve in the direction sought with a large enough effect in the repeat runs; inconclusive = weak or mixed curves; inactive = no such curve, though single readings can be large; an effect the other way counts as inactive or inconclusive.

Tests used:
[1] = qHTS assay to identify small molecule agonists of the hypoxia (HIF-1) signaling pathway - cell viability counter screen (AID 1224844; calls by dose curve; also: nearly all actives have a fitted effect of over 50% in size; also: potency is read from the fitted curve at half-maximal effect)
In short: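 ME-180 HRE-bla cells, 2,000/well, 0.5% dialyzed FBS; 5 hr settle, 17 hr compound at 37C/5% CO2; CCF4-AM reporter read first, then CellTiter-Glo luminescence after 30 min RT.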

[2] = qHTS assay to identify small molecule agonists of H2AX (AID 1224845; active = well fitted activation curve with a large enough effect in the signal ratio in the repeat runs, not every such curve was filed as active; the % refers to the signal ratio; also: potency is read from the fitted curve at half-maximal effect)
In short: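 Wild-type CHO-K1 cells, plated overnight, exposed 3hr at 37C to 15 concentrations (0.76% DMSO final). Lysed, then HTRF anti-pH2AX (S139) cryptate and anti-H2AX-d2 antibodies, 24 hr room temperature; 665/620 nm emission read.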

[3] = qHTS assay to identify small molecule agonists of H2AX - cell viability counter screen (AID 1224847; calls by dose curve; also: nearly all actives have a fitted effect of over 30% in size; also: potency is read from the fitted curve at half-maximal effect)
In short: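 Cells plated first: CHO-K1, 1000 per well in 10% FBS medium, incubated overnight at 37C. Then 15-point compound titration added (final DMSO 0.76%) for 3 hr. Finally CellTiter-Glo added and luminescence read.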

[4] = qHTS RealTime-Glo MT Cell Viability Assay in HepG2 cells - 24 hour (AID 1224867); also: nearly all actives have a fitted effect of over 50% in size; also: potency is read from the fitted curve at half-maximal effect
In short: (§1)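 qHTS, HepG2, 600 cells/well, RealTime-Glo (NanoLuc + prosubstrate) added with cells; 5 h preincubation; DMSO compound addition; 37 C; luminescence at 0/8/16/24/32/40 h.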

[5] = qHTS RealTime-Glo MT Cell Viability Assay in HEK293 cells - 32 hour (AID 1224868); also: nearly all actives have a fitted effect of over 50% in size; also: potency is read from the fitted curve at half-maximal effect
In short: (§2)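 Assay medium contained NanoLuc luciferase plus cell-permeant prosubstrate, added with HEK293 cells at 600 cells/well. After 5 h at 37 C/5% CO2 compounds were added; plates stayed at 37 C for 40 h with serial luminescence reads.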

[6] = A CellTox Green Cytotoxicity Assay to monitor cytotoxicity in HEK293 cells - 0 hour (AID 1224869); also: nearly all actives have a fitted effect of over 50% in size
In short: (§3)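 Nonlytic real-time cytotoxicity: HEK293 + CellTox Green reagent plated, 5 h preincubation, pintool compound addition (23 nL in DMSO), 37 C for 40 h, fluorescence measured at successive time points.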

[7] = qHTS RealTime-Glo MT Cell Viability Assay in HepG2 cells - 40 hour (AID 1224870); also: nearly all actives have a fitted effect of over 50% in size; also: potency is read from the fitted curve at half-maximal effect
In short: (§4)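 HepG2 cells (600/well) mixed with RealTime-Glo MT reagent, settled 5 h at 37 C/5% CO2 before compound addition. Nonlytic NanoLuc luminescence from viable-cell prosubstrate reduction read repeatedly during 40 h treatment at 37 C.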

[8] = A CellTox Green Cytotoxicity Assay to monitor cytotoxicity in HEK293 cells - 40 hour (AID 1224871); also: nearly all actives have a fitted effect of over 45% in size; also: potency is read from the fitted curve at half-maximal effect
In short: as §3

[9] = qHTS RealTime-Glo MT Cell Viability Assay in HEK293 cells - 16 hour (AID 1224872); also: nearly all actives have a fitted effect of over 50% in size; also: potency is read from the fitted curve at half-maximal effect
In short: as §2

[10] = qHTS RealTime-Glo MT Cell Viability Assay in HepG2 cells - 8 hour (AID 1224873); also: nearly all actives have a fitted effect of over 55% in size; also: potency is read from the fitted curve at half-maximal effect
In short: as §4

[11] = qHTS RealTime-Glo MT Cell Viability Assay in HEK293 cells - 40 hour (AID 1224874); conditions: RealTime-Glo luminescence; max response: stronger effect = lower value; also: nearly all actives have a fitted effect of over 50% in size; also: potency is read from the fitted curve at half-maximal effect
In short: (§5)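 Cells were seeded together with NanoLuc luciferase and a prosubstrate that viable cells reduce to a luciferase substrate. After a 5 h incubation at 37 C/5% CO2, compounds were added and luminescence was measured repeatedly during 40 h of treatment.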

[12] = A CellTox Green Cytotoxicity Assay to monitor cytotoxicity in HEK293 cells - 24 hour (AID 1224875); also: nearly all actives have a fitted effect of over 45% in size; also: potency is read from the fitted curve at half-maximal effect
In short: as §3

[13] = A CellTox Green Cytotoxicity Assay to monitor cytotoxicity in HepG2 cells - 16 hour (AID 1224876); also: nearly all actives have a fitted effect of over 45% in size; also: potency is read from the fitted curve at half-maximal effect
In short: (§6)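 Read-out is fluorescence of a cyanine dye excluded from live cells that stains DNA of dead HepG2 cells, with signal proportional to cytotoxicity. Plates were read at 0, 8, 16, 24, 32 and 40 h after compound addition.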

[14] = qHTS RealTime-Glo MT Cell Viability Assay in HepG2 cells - 32 hour (AID 1224877); also: nearly all actives have a fitted effect of over 55% in size; also: potency is read from the fitted curve at half-maximal effect
In short: as §1

[15] = A CellTox Green Cytotoxicity Assay to monitor cytotoxicity in HepG2 cells - 24 hour (AID 1224878); also: nearly all actives have a fitted effect of over 45% in size; also: potency is read from the fitted curve at half-maximal effect
In short: as §6

[16] = A CellTox Green Cytotoxicity Assay to monitor cytotoxicity in HepG2 cells - 40 hour (AID 1224879); also: nearly all actives have a fitted effect of over 40% in size; also: potency is read from the fitted curve at half-maximal effect
In short: as §6

[17] = qHTS RealTime-Glo MT Cell Viability Assay in HEK293 cells - 0 hour (AID 1224880)
In short: as §5

[18] = qHTS assay to identify small molecule antagonists of the estrogen related receptor (ERR) signaling pathway from Tox21 library (AID 1224848); also: nearly all actives have a fitted effect of over 50% in size; also: potency is read from the fitted curve at half-maximal effect
In short: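 Luminescent reporter read-out (ONE-Glo) from NTP's ERR cell line after 18 h treatment at 37 C with DMSO-dissolved Tox21 compounds; cells pre-plated 6 h beforehand at 2,000 per well.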

[19] = qHTS assay to identify small molecule agonists of the estrogen related receptor (ERR) signaling pathway from Tox21 library (AID 1224849; calls by dose curve; also: nearly all actives have a fitted effect of over 15% in size); conditions: ERR reporter cell line, ONE-Glo luciferase, 18 h; at 92.4 µM (top of the series)
In short: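 ERR cells, 6 h pre-incubation 37 C/5% CO2; cpd in DMSO pinned; 18 h 37 C; ONE-Glo added, 30 min RT; luminescence read. Agonist mode, qHTS.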

Row | SMILES | Potency [1] | Potency [2] | Potency [3] | Potency [4] | Potency [5] | Potency [6] | Potency [7] | Potency [8] | Potency [9] | Potency [10] | max response [11] | Potency [12] | Potency [13] | Potency [14] | Potency [15] | Potency [16] | outcome [17] | Potency [18] | activity change, positive = activation [19] | Potency [11]
1 | Cc1ccc(N)c(C)c1 | inactive | inactive | inactive | inactive | inactive | inactive | inactive | inactive | inactive | inactive | 4.9% (inactive) and -12.6% (inactive) | inactive | inactive | inactive | inactive | inactive | inactive | – | – | –
2 | CC(C)(C)CC(C)(C)c1ccc(O)cc1 | 38.9 µM (active) and inactive | 89.8 µM (active) | 4.5 µM (active) and 39.1 µM (active) | 46.2 µM (active) and inactive | inactive | inactive | 49 µM (active) and inactive | 30.9 µM (active) and 21.3 µM (active) | 12.3 µM (active) | 21.9 µM (active) | -17% (inactive) | 13.8 µM (active) and 21.3 µM (active) | 27.5 µM (active) and 10.7 µM (active) | 43.6 µM (active) and inactive | 19.5 µM (active) and 13.4 µM (active) | – | inactive | – | – | –
3 | ClCc1ccccc1Cl | inactive | inactive | inactive | inactive | inactive | inactive | inactive | inactive | inactive | inactive | -3.09% (inactive) | inactive | inactive | inactive | inactive | inactive | inactive | inactive | 8.41% (inactive) | –
4 | COc1ccccc1N1CCNCC1 | inactive | inactive | inactive | inactive | inactive | inactive | inactive | inactive | inactive | inactive | -1.42% (inactive) | – | inactive | inactive | inactive | inactive | inactive | – | – | –
5 | C[Si](Cn1cncn1)(c1ccc(F)cc1)c1ccc(F)cc1 | inactive | inactive | 104 µM (active) | inactive | 25.4 µM (active) and 21.9 µM (active) | inactive | inactive | 54.9 µM (active) | 40.2 µM (active) and 21.9 µM (active) | inactive | – | inactive | 50.6 µM (active) and inactive | inactive | 50.6 µM (active) | 50.6 µM (active) and 49 µM (active) | inactive | 28.2 µM (active) and 30.6 µM (active) | -66.3% (inactive) and -52.8% (inactive) | 25.4 µM (active) and 21.9 µM (active)
6 | COC1CC(=C(c2cccs2)c2cccs2)C[N+](C)(C)C1 (stereo not drawn) | inactive | inactive | inactive | inactive | inactive | inactive | inactive | inactive | inactive | inactive | -21.7% (inactive) | – | inactive | inactive | inactive | inactive | inactive | – | – | –
